According to PubChem BioAssay AID743445 (Broad Institute, 2014):
Screen size: about 310,000 compounds; about 1,700 (0.55%) were called active. The list comes from a sample in which actives are over-represented; it also holds similar structures and randomly drawn compounds. A number with no mark means an inactive call. Cut-off read from the data, not from the text of the source: active = inhibition above about 50%; inactive = the rest.

biological target: Histone-lysine N-methyltransferase NSD2 (Homo sapiens) (UniProt O96028); assay: NSD2 histone methyltransferase inhibitors, primary screen, biochemical, AlphaScreen, single concentration, set 2 (AID 743445); details: NSD2 peptide methylation, 120 min, at 12.5 µM, hits give high values
Sequence (O96028 whole entry, looked up): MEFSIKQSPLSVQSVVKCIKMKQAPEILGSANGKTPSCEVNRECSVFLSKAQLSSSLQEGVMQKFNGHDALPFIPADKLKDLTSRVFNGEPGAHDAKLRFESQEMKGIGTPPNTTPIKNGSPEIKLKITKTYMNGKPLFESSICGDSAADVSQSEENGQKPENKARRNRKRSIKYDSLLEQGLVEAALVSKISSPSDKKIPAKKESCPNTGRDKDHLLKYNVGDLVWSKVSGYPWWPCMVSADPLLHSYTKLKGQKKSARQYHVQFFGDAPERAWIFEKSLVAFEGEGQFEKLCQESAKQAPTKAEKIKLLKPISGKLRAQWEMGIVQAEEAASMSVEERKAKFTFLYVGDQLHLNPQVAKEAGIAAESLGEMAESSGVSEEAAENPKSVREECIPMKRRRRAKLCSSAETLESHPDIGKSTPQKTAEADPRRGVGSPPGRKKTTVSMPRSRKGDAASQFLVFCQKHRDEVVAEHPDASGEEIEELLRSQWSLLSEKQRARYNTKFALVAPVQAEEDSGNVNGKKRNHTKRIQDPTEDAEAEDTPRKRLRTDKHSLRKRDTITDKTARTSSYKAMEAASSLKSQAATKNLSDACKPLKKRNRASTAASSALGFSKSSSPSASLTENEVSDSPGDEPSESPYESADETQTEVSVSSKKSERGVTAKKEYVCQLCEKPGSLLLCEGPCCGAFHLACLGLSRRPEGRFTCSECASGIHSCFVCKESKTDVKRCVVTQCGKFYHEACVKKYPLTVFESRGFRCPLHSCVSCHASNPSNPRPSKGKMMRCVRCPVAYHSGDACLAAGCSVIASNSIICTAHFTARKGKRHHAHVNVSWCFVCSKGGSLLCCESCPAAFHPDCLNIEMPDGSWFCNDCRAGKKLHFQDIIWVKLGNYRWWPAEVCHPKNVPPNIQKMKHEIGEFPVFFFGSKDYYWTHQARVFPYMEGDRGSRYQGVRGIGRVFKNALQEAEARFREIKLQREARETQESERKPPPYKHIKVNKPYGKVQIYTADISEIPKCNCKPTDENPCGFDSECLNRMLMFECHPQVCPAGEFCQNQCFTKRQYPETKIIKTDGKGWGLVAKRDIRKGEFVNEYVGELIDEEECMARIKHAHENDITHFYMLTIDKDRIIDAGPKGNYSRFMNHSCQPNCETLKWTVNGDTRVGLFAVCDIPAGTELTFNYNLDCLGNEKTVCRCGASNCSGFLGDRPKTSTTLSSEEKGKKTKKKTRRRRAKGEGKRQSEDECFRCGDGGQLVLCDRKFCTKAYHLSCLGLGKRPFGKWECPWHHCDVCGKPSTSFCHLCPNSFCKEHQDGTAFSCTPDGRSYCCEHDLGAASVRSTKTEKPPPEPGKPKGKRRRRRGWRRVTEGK

SMILES | inhibition
CC(=O)c1c(C)[nH]c(C(=O)NCCCN2CCCC2)c1C | 7.16%
Cc1nn(-c2ccccc2)c(Cl)c1/C=N/NC(=O)c1nn(C)cc1[N+](=O)[O-] | 6.06%
Cc1cccc(NC(=O)CSCC(=O)Nc2nnc(C3CC3)s2)c1 | 1.4%
CC(=O)c1cccc(-c2cnc3c(NC=O)cc(-c4ccc(N5CCN(C)CC5)cc4)cn23)c1 | 2.68%
O=C(NCc1cccs1)C1CCN(S(=O)(=O)c2ccccc2[N+](=O)[O-])CC1 | -1.94%
CCOC(=O)c1nnn(-c2nonc2OC)c1-c1ccccc1 | 113% (active)
COCC(C)n1c(SCc2ccc(C(=O)OC)o2)nc2ccccc2c1=O (configuration not stated) | -0.047%
O=C(Nc1ccc(C(=O)O)c(O)c1)c1ccccc1 | -0.136%
Cc1c(CC(=O)N2CCN(C(=O)C3COc4ccccc4O3)CC2)c(=O)oc2c(O)c(O)ccc12 (configuration not stated) | 125% (active)
CN(C)S(=O)(=O)c1cccc(NC(=O)COC(=O)/C=C/c2cccs2)c1 | -17%
OC(c1ccccc1)c1nc(/C=C/c2ccc(C(F)(F)F)cc2)cs1 (configuration not stated) | -1.07%
O=C(Nc1ccccc1C(=O)Nc1ccc(F)cc1)c1ccccc1F | 0.274%
Cc1coc2c(O)cc3c(c12)OC1(N2CCCCC2)C(=O)NCCCC31 (configuration not stated) | 75.1% (active)
O=C(CN1C(=O)c2ccc([N+](=O)[O-])cc2C1=O)Nc1nnc(C2CC2)s1 | 57.6% (active)
O=C(NCc1ccco1)c1nc(-c2ccccc2)n(-c2ccccc2)n1 | 59.6% (active)
Cc1ccc(C(=O)Cn2cc([N+](=O)[O-])nc2C)cc1 | 55.2% (active)
CCc1nc2ccc(C(=O)NCc3ccc(OC)cc3)cn2c1N(CC)Cc1cccc(Br)c1 | -0.31%
CC1(Oc2ccc(Cl)cc2)CCN(Cc2csc3ccccc23)C1 (configuration not stated) | -2.85%
CCNC(=O)C1(C)CCCN(C(=O)c2ccc3ccccc3n2)C1 (configuration not stated) | 104% (active)

SMILES | inhibition
O=C(OCC(=O)N1CCN(c2ccccc2)CC1)c1ccc([N+](=O)[O-])s1 | 1.02%
C/C(CC(=O)NC(C)(C)C)=N\NC(=O)c1ccco1 | -3.83%
O=C(NC1CCCCCC1)C1CCN(C(=O)c2ccc(Cl)cc2)CC1 | -0.793%
CCOc1ccc(C(CC(=O)O)NC(=O)Cc2ccccc2)cc1OC (configuration not stated) | 0.638%
O=C(NCC1COc2ccccc2O1)c1ccc(NC(=O)c2cc(F)ccc2F)cc1 (configuration not stated) | -0.735%
Cc1ccc(S(=O)(=O)N(C)C)cc1NC(=O)/C=C/c1cccs1 | 57.7% (active)
C(=N/Nc1cc(N2CCOCC2)nc(N2CCOCC2)n1)/c1ccccc1 | 50.1% (active)
O=C(CNS(=O)(=O)c1ccccc1F)N1CCN(c2ccccn2)CC1 | -3.13%
Clc1ccc(-n2c(COc3ccccc3)nnc2SCc2nc3ccccc3[nH]2)cc1 | 1.86%
O=C(NNS(=O)(=O)Cc1ccccc1)c1ccc([N+](=O)[O-])cc1 | -3.19%
CCOc1ccc(N(CC(=O)Nc2c(C)n(C)n(-c3ccccc3)c2=O)S(=O)(=O)c2ccc(Cl)s2)cc1 | 0.729%
C=CCc1cccc2cc(C(=O)OCC)c(=O)oc12 | 3.09%
O=C(CSc1nc2ccccc2s1)N=Nc1c(O)[nH]c2ccccc12 | 2.59%
Cc1sc2ncnc(SCC(=O)NC3CCS(=O)(=O)C3)c2c1C (configuration not stated) | -1.67%
CCc1nc2c(OCCOc3ccccc3)cccn2c1N(C=O)Cc1ccc(OC)cc1 | -1.53%
Cc1ccc(-c2nnc(SCC(=O)Nc3ccc(Oc4ccccc4)cc3)n2Cc2ccco2)cc1 | 0.417%
CCOC(=O)c1csc(NC(=O)C2CCCN(S(=O)(=O)c3ccc(Cl)s3)C2)n1 (configuration not stated) | 2.06%
COC(=O)[C@H](Cc1ccccc1)NC(=O)Nc1ccc(OC)cc1 | -1.09%
Cc1nc2c(OCc3cccc(Cl)c3)cccn2c1N(C)CC1CC1 | 1.55%

SMILES | inhibition
O=C(CSc1nc2ccccc2nc1N1CCCCC1)N1CCN(S(=O)(=O)c2cccc([N+](=O)[O-])c2)CC1 | -12%
COCCNC(=O)Nc1ccc2nc(-c3ccco3)c(-c3ccco3)nc2c1 | 104% (active)
O=C(CSc1nnc(-c2cccc(Cl)c2)n1Cc1ccco1)Nc1ccc(OCc2ccccc2)cc1 | -1.47%
CCc1ccc(NC(=O)Cn2nnc(C(=O)NCc3ccc(OC)cc3)c2N)cc1 | -10.9%
O=C(CSc1nnc(-c2ccccn2)n1-c1ccc(Cl)cc1)Nc1ccccc1-c1ccccc1 | -2.53%
O=C(Cc1cccs1)Nc1nnc(SCc2ccc(F)cc2)s1 | 0.676%
CCC1(C)N(O)C(C)(C)C(c2ccc(OC)cc2)=[N+]1[O-] (configuration not stated) | -2.21%
CCN(CC)S(=O)(=O)c1ccc(N2CCOCC2)c(NC(=O)C2COc3ccccc3O2)c1 (configuration not stated) | -0.001%
CCOc1ccccc1Nc1nnc(SCc2ccc(C(=O)OC)o2)s1 | 103% (active)
COC(=O)c1nc(NC(=O)c2ccc(F)cc2)n[nH]1 | -3.85%
CCN(CC)S(=O)(=O)c1ccc(N2CCN(C)CC2)c(NC(=O)Nc2ccccc2F)c1 | 78.4% (active)
Cc1ccccc1NC(=O)COC(=O)c1ccc(Sc2ncn[nH]2)c([N+](=O)[O-])c1 | -0.523%
Cc1cccc(OCC(=O)NCCCNC(=O)c2ccccn2)c1 | 1.46%
COc1ccccc1N(C)S(=O)(=O)c1ccc(C(=O)NC2CCCCCC2)cc1 | 50.3% (active)
O=C(CN1CCC(NC(=O)NCc2ccccc2)CC1)Nc1ccc2c(c1)OCCO2 | -3.14%
Cc1ccc(C(=O)C2CCN(CC(=O)NCCC(C)C)CC2)cc1 | -1.14%
COC(=O)C1=C(C)N(Cc2cccc(C(F)(F)F)c2)C(=NCc2ccccc2)NC1c1ccccc1C(F)(F)F (configuration not stated) | -2.64%
COc1cccc(N2CCN(CC(=O)N(C)Cc3ccc(F)cc3)CC2)c1 | 2.97%
CC1CCN(c2ccc(C(=O)O)cc2NS(=O)(=O)c2ccc(Br)s2)CC1 | 1.4%
